Data on 31 molecules can be found in PubChem BioAssay (NCI).

Structures are written as SMILES. About 83,000 compounds went through this panel and 20% of them were active in at least one assay; those are over-represented in the sample as a whole.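 Plates (96-well) were seeded with cells, treated with compound at one concentration, and incubated for 48 hours before percent growth was determined.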 Values without a mark were called inactive. The source made the active and inactive calls. The calls were made as follows: active = growth percent below 10; inactive = the rest.

The subject of the assay is SW-620 colon. The assay is described as follows: NCI-60 one-dose screen, 48 h (100 = growth as untreated, 0 = no growth, -100 = all killed). Particulars: 10 µM unless noted.
On to `Nc1cc(C(=O)N/N=C\c2ccc(OC(F)F)c(OC3CCCC3)c2)nn1CC(O)c1ccccc1` (stereo unspecified), for which the growth was 103%.

Regarding `Clc1ccc2[nH]cc(-c3nn4cc(-c5ccncc5)nc4s3)c2c1`, the growth is 50.7%. With `CN1CC[C@@H]2[C@@]3(C)CC[C@H](O)C(C)(C)[C@@H]3CC[C@@]2(C)[C@]2(C)CC[C@@]3(CO)CCC(C)(C)C[C@@H]3C12` (stereo partly specified), the growth was 90.2%. Consider `Brc1cc(-c2cc(-c3ccc4c(c3)OCCO4)[nH]n2)cs1`, for which the growth was 36.7%. Take `NS(=O)(=O)c1ccc(Nc2nc(Nc3ccccc3)nc(N3N=C(c4ccc(Cl)cc4)CC3c3ccc(Cl)cc3)n2)cc1` (stereo unspecified): the growth was 54.4%.

As for `O=C(N/N=C\c1ccc([N+](=O)[O-])cc1)c1ccc2nc(-c3ccc(Br)cc3)[nH]c2c1`, the growth is 5.34% (active). For `O=C(/C=C/c1cccc(C(F)(F)F)c1)Nc1cccc(C(F)(F)F)c1`, the growth was 33.5%. `Brc1cccc(-c2cc(-c3ccc4c(c3)OC=CO4)[nH]n2)c1`: the growth is 31.5%. Turning to `CCc1cc2c(cc1Cl)nc1c(=O)[nH]c(=O)nc-1n2CCOCC(C)C`, the growth was 70.2%. Consider `CCCCSC1=C(Cl)CN(c2ccccc2)C1=O`, for which the growth was 106%. On to `Brc1ccc(-c2cc(-c3ccc4c(c3)OC=CO4)n[nH]2)s1`, for which the growth is 79.1%. Take `O=c1c2cc(-c3ccc(F)cc3F)ccc2n(Nc2ccccc2)c(=O)n1-c1cccc(C(F)(F)F)c1`: the growth is 16%. With `CN1CCN(CCCCCC(=O)Nc2nc(-c3cccc(NS(=O)(=O)c4cccc5c(N(C)C)cccc45)c3)cs2)CC1` the figure was 92.8%; with `CCCCc1nc2c(N)nc3ccccc3c2n1Cc1cccc(CN)c1`, 52.6%. Regarding `CCCCCCCCCCCC(=O)NC(C)(C)C(=O)N1CCCC1C(=O)NC(C)(C)C(=O)NC(C)(C)C(=O)N1CCCC1C(=O)NC(C)(C)C(=O)NC(C)(C)C(=O)N1CCCC1C(=O)NC(C)C(=O)NCCC(=O)NC(C)C(=O)NC(C)(C)C(=O)NC(C)(C)C(=O)NC(C)(C)C(=O)NCCC(=O)NC(C)(C)C(=O)NC(C)(C)C(=O)NC(C)(C)C(=O)NC(C)C(=O)NCCC(=O)O` (stereo unspecified), the growth was -92.3% (active). As to `NS(=O)(=O)c1ccc(Nc2nc(N/N=C/c3ccc4c(c3)OCO4)nc(Nc3ccccc3)n2)cc1`, the growth is 49.8%. With `O=[N+]([O-])c1ccc(NC(=S)NNC(=S)Nc2ccc(Br)cc2)cc1`, the growth was 91.1%. On to `Cc1cc(=O)[nH]c(O)c1C#N`, for which the growth was 96.6%.

Consider `Cc1ccc(OCc2occc2C(=O)N2CCOCC2)cc1`, for which the growth is 102%. With `O=C1C(SCc2ccccc2)=C(Cl)CN1c1ccccc1` the figure was 102%; with `COc1ccc(C2C(C#N)=C(/N=C/c3ccc(Cl)cc3)Oc3c2sc2c(C)cccc32)cc1` (stereo unspecified), 31.2%; with `CN(C)CCNc1ccc2ncc(C#Cc3cncc(C(=O)Nc4ccc(CN5CCN(C)CC5)c(C(F)(F)F)c4)c3)n2n1`, -6.29% (active). In the case of `CN1CCC[C@]2(C)[C@H]3CC[C@@H]4[C@@H]5[C@H]6OC[C@@]5(CCC6(C)C)CC[C@@]4(C)[C@]3(C)CC[C@H]2C1(C)C`, the growth is 23.2%. The value for `COc1ccccc1/C=C/C(=O)c1nnn(-c2ccc(F)cc2)c1C` was 19.9%.

With `CC(C)[C@H]1c2[nH]c3ccccc3c2C[C@H]2C(=O)N(CCCCCCC(=O)NO)CC(=O)N12`, the growth is 82.3%. Consider `COC(=O)CCCNCCCn1ccc2cc(NCc3cccc(-c4ccccc4)c3C)ccc21`, for which the growth was 66.5%. As for `C=C(C=O)[C@@H]1CC[C@]2(C(=O)O)CC[C@]3(C)C(CC[C@@H]4[C@@](C)(CCC#N)[C@H](C(=C)C=O)CC[C@]43C)[C@@H]12` (stereo partly specified), the growth was 10.9%. Turning to `CC1(C)CC[C@]23CC[C@]4(C)[C@H](CC[C@@H]5[C@@]6(C)CC[C@H](NCO)C(C)(C)[C@@H]6CC[C@]54C)[C@H]2[C@H]1OC3`, the growth was -73.5% (active). Regarding `O=C1/C(=C/C=C/c2ccco2)SC(=S)N1Cc1ccccc1`, the growth was 94.2%. Regarding `COc1ccc(/C=N/NC(=O)c2c(N)nn(C)c2Nc2ccccc2)cc1Oc1ccccc1`, the growth was 100%. Turning to `Cc1[nH]c(C(=O)Nc2ccc(S(=O)(=O)N3CCCCC3)cc2OCCOCCOCCOCCOCCOCCOCCOCCOCCOc2cc(S(=O)(=O)N3CCCCC3)ccc2NC(=O)c2[nH]c(C)c3c2CCCCC3=O)c2c1C(=O)CCCC2`, the growth is 37.6%.
